Test [1] can be described thus: Nuclear factor erythroid 2-related factor 2/antioxidant responsive element (Nrf2/ARE) small molecule agonists: qHTS cell viability counter screen in human keratinocytes (AID 1919968; active means well fitted curve in the direction sought with a large enough effect in the repeat runs; an effect the other way counts as inactive or inconclusive; further: nearly all actives have a fitted effect of over 55% in size; further: potency means the concentration at half of the fitted maximal effect). In short, it runs like this: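 In human HaCaT keratinocytes stably expressing an ARE-driven luciferase, compound exposure lasted 23 h at 37 C under 5% CO2. Viable cells are quantified with a protease-based fluorogenic reagent (CellTiter-Fluor) read 1 h after addition.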
For orientation: qHTS replaces the single test concentration by a dilution series.

For test [2], the target named is Gonadotropin-releasing hormone receptor (Homo sapiens) (UniProt P30968). Briefly: Human gonadotropin-releasing hormone receptor (GnRHR) small molecule agonists, calcium flux assay in GnRHR-HEK293 cells (AID 1920063). Further: nearly all actives have a fitted effect of over 35% in size. In short, it runs like this:
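Intracellular calcium rise is the read-out: engineered human GnRHR HEK293 cells, dye-loaded, are exposed to DMSO-dissolved compounds and fluorescence at Ex/Em 480/540 is tracked for 3 min.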

The target in test [3] is KiSS-1 receptor (Homo sapiens) (UniProt Q969F8). The test is described as follows: Human kisspeptin (KISS1R) small molecule agonists, calcium flux assay in KISS1R-HEK293 cells (AID 1920064; active means well fitted curve in the direction sought with a large enough effect in the repeat runs; an effect the other way counts as inactive or inconclusive). The method, boiled down: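 Concentration-response testing used 15 concentrations in triplicate on human KISS1R-expressing HEK293 cells. Calcium-dependent fluorescence (Ex/Em 480/540) was followed kinetically for 3 min after compound transfer.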
Chain of KiSS-1 receptor (Homo sapiens) (Q969F8 whole entry, looked up): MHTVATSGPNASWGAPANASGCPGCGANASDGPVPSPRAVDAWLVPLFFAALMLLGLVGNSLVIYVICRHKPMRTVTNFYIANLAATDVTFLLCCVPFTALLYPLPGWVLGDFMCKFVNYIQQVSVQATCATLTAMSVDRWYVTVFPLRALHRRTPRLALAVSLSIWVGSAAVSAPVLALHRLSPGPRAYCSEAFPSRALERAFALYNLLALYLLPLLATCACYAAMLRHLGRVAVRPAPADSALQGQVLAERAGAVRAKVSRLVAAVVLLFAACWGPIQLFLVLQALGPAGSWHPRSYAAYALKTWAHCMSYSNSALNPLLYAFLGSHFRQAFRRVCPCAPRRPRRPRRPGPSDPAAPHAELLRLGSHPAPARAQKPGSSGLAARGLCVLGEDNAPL
In general terms: Calcium flux is commonly read through the fluorescence of an indicator in the cells.

Test [4] in a line: G protein-coupled receptor (GPCR) small molecule agonists, calcium flux assay: HEK293 wild type cell line counter screen (AID 1920065). The method, boiled down: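 Fluorescence intensity signals activation. After overnight (18 h) culture and a 1 h calcium dye load at 37 C, compounds are added by pin tool and the plate read at 480/540 nm for 3 min in 1 s steps.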
The nature of test [5]: p53 small molecule agonists, cell-based qHTS assay with rat liver microsomes (AID 1963578). The method, boiled down:
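Cells carrying a p53 response element–beta-lactamase reporter were plated and rested 5 h, then dosed with compound in DMSO plus rat liver microsomes and NADPH, each at 0.5 mg/mL final. After 16 h at 37 C, LiveBLAzer substrate was added for 2 h.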

Test [6] can be described thus: p53 small molecule agonists, cell-based qHTS assay with human liver microsomes: qHTS cell viability counter screen (AID 1963579). Further: nearly all actives have a fitted effect of over 45% in size. In short, it runs like this:
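Cytotoxicity counter screen: p53RE-bla, 4,000 cells/well; 5 h settle, 37 C/5% CO2; cpd + HLM 0.5 mg/mL + NADPH 0.5 mg/mL (final); 16 h, 37 C; CellTiter-Glo, 30 min RT, luminescence.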

Test [7] is described as follows: p53 small molecule agonists, cell-based qHTS assay with rat liver microsomes: qHTS cell viability counter screen (AID 1963580). Further: nearly all actives have a fitted effect of over 45% in size. Further: potency means the concentration at half of the fitted maximal effect. The method, boiled down:
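Rat liver microsome (0.5 mg/mL final) and NADPH (0.5 mg/mL final) co-incubation with compounds for 16 h at 37 C on HCT-116 p53RE-bla cells; cytotoxicity taken from intracellular ATP luminescence.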

A short description of test [8]: p53 small molecule agonists, cell-based qHTS assay: qHTS cell viability counter screen (AID 1963581). Further: nearly all actives have a fitted effect of over 45% in size. The method, boiled down: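 Luminescence from CellTiter-Glo, reflecting ATP content, serves as the cytotoxicity measure; it is taken after the 2 h reporter substrate step in HCT-116 p53RE-bla cells dosed for 16 h at 37 C.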
Test [9] can be described thus: p53 small molecule agonists, cell-based qHTS assay (AID 1963582; active means well fitted activation curve with a large enough effect in the signal ratio in the repeat runs, not every such curve was filed as active; the % refers to the signal ratio). The method, boiled down: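 After plating, p53RE-bla cells sat 5 h in the incubator; compounds or DMSO vehicle were pinned in; a 16 h incubation at 37 C followed; FRET substrate was added and, 2 h later at RT, fluorescence was measured.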
For test [10], the target named is 5-hydroxytryptamine receptor 2A (Homo sapiens) (UniProt P28223). The test is described as follows: 5-hydroxytryptamine receptor 2A (HTR2A) small molecule antagonists, cell-based qHTS assay (AID 1963586). Further: nearly all actives have a fitted effect of over 45% in size. In short, it runs like this: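 CHO cells stably expressing human HTR2A were plated for 18 h at 37 C, then loaded with calcium dye for 1 h. Compounds were preincubated 5 min at room temperature before DOI (4 nM solution) was added. Kinetic fluorescence was read for 3 min.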
Chain of 5-hydroxytryptamine receptor 2A (Homo sapiens) (P28223 whole entry, looked up): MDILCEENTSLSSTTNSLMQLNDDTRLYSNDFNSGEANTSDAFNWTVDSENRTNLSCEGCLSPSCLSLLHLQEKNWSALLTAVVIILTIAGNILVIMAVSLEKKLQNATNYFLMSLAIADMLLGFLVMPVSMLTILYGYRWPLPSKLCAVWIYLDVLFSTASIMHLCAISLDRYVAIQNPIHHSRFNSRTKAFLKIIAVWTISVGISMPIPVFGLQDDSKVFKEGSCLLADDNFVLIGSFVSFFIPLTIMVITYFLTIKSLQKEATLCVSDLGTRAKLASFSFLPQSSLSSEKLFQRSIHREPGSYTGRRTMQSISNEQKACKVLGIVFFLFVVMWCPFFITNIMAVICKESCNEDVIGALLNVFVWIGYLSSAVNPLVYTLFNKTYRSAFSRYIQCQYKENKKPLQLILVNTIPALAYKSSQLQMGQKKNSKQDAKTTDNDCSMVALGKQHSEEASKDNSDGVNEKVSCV

Test [11] has the same target. Briefly: 5-hydroxytryptamine receptor 2A (HTR2A) small molecule agonists, cell-based qHTS assay (AID 1963587). Further: nearly all actives have a fitted effect of over 30% in size. In short, it runs like this:
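Kinetic calcium-flux fluorescence (2 min, 1 sec intervals) after compound addition in agonist mode. HTR2A-CHO cells were cultured 18 h, then dye-loaded 1 h at 37 C.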

In test [12] the target is Muscarinic acetylcholine receptor M1 (Homo sapiens) (UniProt P11229). Briefly: Cholinergic receptor muscarinic 1 (CHRM1) small molecule antagonists, cell-based qHTS assay (AID 1963588). Further: nearly all actives have a fitted effect of over 40% in size. The method, boiled down:
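Compounds were tested at 15 concentrations in three independent runs. Dye-loaded CHRM1-CHO cells were exposed 5 min at room temperature before stimulation by acetylcholine added at 50nM. Intracellular calcium was read kinetically on FDSS for 3 min.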

Test [13] shares this target. The test is described as follows: Cholinergic receptor muscarinic 1 (CHRM1) small molecule agonists, cell-based qHTS assay (AID 1963589). Further: nearly all actives have a fitted effect of over 35% in size. The method, boiled down: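 Fluorescent calcium dye reports M1 activation in stably transfected CHO cells. Compounds, 15 concentrations, added after 1 h dye loading at 37 C; kinetic reading at 1 sec intervals.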
For test [14], the target named is Beta-2 adrenergic receptor (Homo sapiens) (UniProt P07550). Briefly: Adrenergic beta2 receptor (ADRB2) small molecule antagonists, cell-based qHTS assay (AID 1963592). Further: series mostly up to about 92 µM; nearly all actives have a fitted effect of over 50% in size. In short, it runs like this:
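Assay format: CHO-ADRB2 cells, 18-20hr seeding at 37C/5% CO2, then compound plus 1nM isoproterenol agonist mix for 0.5hr RT. Homogeneous time-resolved fluorescence cAMP detection after 1hr, expressed as 665/615 nm ratio.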

Test [15] concerns the target D(2) dopamine receptor (Homo sapiens) (UniProt P14416). The test is described as follows: Dopamine D2 receptor (DRD2) small molecule agonists, cell-based qHTS assay (AID 1963594). Further: nearly all actives have a fitted effect of over 35% in size. Further: potency means the concentration at half of the fitted maximal effect. The method, boiled down: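 cAMP accumulation in DRD2-HEK293 cells measured by HTRF after 1 h detection; compounds added 10 min before NKH477 (200nM […]) forskolin-analogue stimulation, 30 min at room temperature, with Ro20-1724 present at 0.1 mM final.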

Test [16] shares this target. The test is described as follows: Dopamine D2 receptor (DRD2) small molecule antagonists, cell-based qHTS assay (AID 1963595; active means well fitted inhibition curve with a large enough effect in the signal ratio in the repeat runs, with a control signal flat; the % refers to the signal ratio). In short, it runs like this: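 Stable D2 receptor HEK293 line, 24 h after seeding. Compound preincubated 10 min, then quinpirole (12 nM) with forskolin analogue NKH477 (200 nM), 30 min, room temperature. Detection by time-resolved FRET of cAMP.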

Test [17] has as its target Beta-2 adrenergic receptor (Homo sapiens) (UniProt P07550). Briefly: Adrenergic beta2 receptor (ADRB2) small molecule agonists, cell-based qHTS assay (AID 1963593).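 Further: CHO cells stably overexpressing human ADRB2.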 The method, boiled down: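 CHO cells stably over-expressing ADRB2 were plated overnight at 37C, then dosed with compounds plus a stimulation mix containing 100uM IBMX and 25uM Ro-20-1724 for 0.5hr at room temperature. cAMP was measured by HTRF competition, 1hr.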

A short description of test [18]: p53 small molecule agonists, cell-based qHTS assay with human liver microsomes (AID 1963577). In short, it runs like this: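 Fluorescence of the beta-lactamase reporter in p53RE-bla cells, detected with LiveBLAzer substrate (2 h, room temperature, dark), served as the read-out after 16 h compound exposure at 37 C with human liver microsomes and NADPH, each 0.5 mg/mL final.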

Test [19] is described as follows: cAMP Responsive Elements (CRE) small molecule agonists, cell-based qHTS assay (AID 1963590). The method, boiled down: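 Compound exposure lasted 3 h at 37 C/5% CO2 in CRE-bla HEK 293T cells grown in assay medium with 10% dialyzed FBS and 25 mM HEPES. Reporter signal came from LiveBLAzer B/G FRET substrate, 2 h, room temperature.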
The nature of test [20]: cAMP Responsive Elements (CRE) small molecule antagonists, cell-based qHTS assay (AID 1963591; active means well fitted inhibition curve with a large enough effect in the signal ratio in the repeat runs, not every such curve was filed as active; the % refers to the signal ratio). In short, it runs like this: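 Stimulation used NKH477 at a final 0.25 uM for 3 h in compound-treated CRE-bla HEK293T cells, seeded 18 h beforehand. Reporter activity was measured with LiveBLAzer B/G FRET substrate after 2 h at room temperature.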

Records with an inconclusive call do not appear. Active and inactive are the calls of the source. Unless noted, the call rests on the fitted dose curve.

Chain of D(2) dopamine receptor (Homo sapiens) (P14416 whole entry, looked up): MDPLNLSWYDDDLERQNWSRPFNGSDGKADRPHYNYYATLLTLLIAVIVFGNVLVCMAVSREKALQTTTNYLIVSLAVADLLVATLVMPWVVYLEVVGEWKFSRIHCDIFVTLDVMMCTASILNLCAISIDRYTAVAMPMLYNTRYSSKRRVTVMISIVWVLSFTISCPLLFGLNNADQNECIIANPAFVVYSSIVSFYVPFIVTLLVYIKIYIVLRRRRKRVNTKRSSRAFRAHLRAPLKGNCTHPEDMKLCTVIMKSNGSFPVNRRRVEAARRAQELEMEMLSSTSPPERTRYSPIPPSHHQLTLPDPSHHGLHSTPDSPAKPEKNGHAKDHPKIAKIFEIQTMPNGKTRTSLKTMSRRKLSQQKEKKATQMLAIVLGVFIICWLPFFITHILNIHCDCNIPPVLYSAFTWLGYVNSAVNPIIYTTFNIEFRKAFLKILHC
Chain of Beta-2 adrenergic receptor (Homo sapiens) (P07550 whole entry, looked up): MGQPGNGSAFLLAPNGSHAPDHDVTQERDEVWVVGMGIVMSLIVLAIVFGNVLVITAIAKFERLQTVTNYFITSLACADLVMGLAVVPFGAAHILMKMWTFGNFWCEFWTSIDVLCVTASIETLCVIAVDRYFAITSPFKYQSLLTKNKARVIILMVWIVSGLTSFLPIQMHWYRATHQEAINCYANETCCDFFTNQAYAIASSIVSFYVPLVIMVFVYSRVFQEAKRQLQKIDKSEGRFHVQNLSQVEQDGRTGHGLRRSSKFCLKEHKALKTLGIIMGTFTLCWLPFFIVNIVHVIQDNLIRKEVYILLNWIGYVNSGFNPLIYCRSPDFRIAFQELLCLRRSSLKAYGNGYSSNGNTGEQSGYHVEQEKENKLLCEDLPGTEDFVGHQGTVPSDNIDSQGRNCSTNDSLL
Chain of Gonadotropin-releasing hormone receptor (Homo sapiens) (P30968 whole entry, looked up): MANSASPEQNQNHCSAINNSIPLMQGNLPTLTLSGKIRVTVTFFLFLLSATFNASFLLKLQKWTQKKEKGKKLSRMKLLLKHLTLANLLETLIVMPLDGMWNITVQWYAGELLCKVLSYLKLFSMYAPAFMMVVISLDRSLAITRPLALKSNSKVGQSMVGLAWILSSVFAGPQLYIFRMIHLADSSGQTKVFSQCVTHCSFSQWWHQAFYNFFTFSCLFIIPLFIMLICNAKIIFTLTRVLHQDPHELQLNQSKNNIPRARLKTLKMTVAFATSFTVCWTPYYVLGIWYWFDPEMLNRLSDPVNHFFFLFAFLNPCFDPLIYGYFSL
Chain of Muscarinic acetylcholine receptor M1 (Homo sapiens) (P11229 whole entry, looked up): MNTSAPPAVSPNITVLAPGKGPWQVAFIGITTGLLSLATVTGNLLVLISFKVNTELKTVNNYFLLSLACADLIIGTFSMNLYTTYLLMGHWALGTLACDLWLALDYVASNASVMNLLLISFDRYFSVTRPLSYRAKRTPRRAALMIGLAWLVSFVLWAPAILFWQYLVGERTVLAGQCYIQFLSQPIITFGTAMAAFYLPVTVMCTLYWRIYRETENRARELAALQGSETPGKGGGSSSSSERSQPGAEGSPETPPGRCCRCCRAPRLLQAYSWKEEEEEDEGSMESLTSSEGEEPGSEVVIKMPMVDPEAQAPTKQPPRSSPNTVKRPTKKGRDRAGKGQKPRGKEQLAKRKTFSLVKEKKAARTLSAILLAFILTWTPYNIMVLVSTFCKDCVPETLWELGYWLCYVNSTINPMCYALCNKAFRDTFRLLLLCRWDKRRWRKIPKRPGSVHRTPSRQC

On to `O=C(O)c1ccc(-n2nc(-c3ccccc3O)nc2-c2ccccc2O)cc1`, for which the Potency entry in [1], in [2], in test [3], in [4], in [5] and in [6] was “inactive” each time. Also, the Potency result in test [7], in test [8], in [9], in [10], in [11] and in test [12] was “inactive” throughout. Moreover, the Potency entry in test [13], in test [14] and in test [16] was “inactive” in each case. Moreover, in [15], the Potency is 11.2 µM (active).

Take `O=C1c2ccccc2C(=O)c2c(Cl)cccc21`: the Potency entry in [1], in test [2], in test [3], in [4], in test [5] and in test [6] was “inactive” throughout. Moreover, the Potency result in [8], in [9], in [10], in test [11], in [13] and in [14] was “inactive” in each case. Also, the Potency result in test [17], in [15] and in test [16] was “inactive” in each case. Further, in test [7], the Potency is 0.965 µM (active).

As to `COc1nc(N)nc2c1ncn2[C@@H]1O[C@H](CO)[C@@H](O)[C@@H]1O`, the Potency result in test [1], in test [2], in test [3], in test [4], in test [18] and in test [6] was “inactive” each time. In addition, the Potency result in test [7], in test [8], in [9], in [10], in [11] and in test [12] was “inactive” throughout. Moreover, the Potency result in test [13], in [19], in test [20], in [14], in test [17] and in test [15] was “inactive” in each case.

For `[Cl][Au]([Cl])[Cl]`, in [1], the Potency is 3.06 µM (active). Further, the Potency result in test [2], in test [3], in [4], in test [18], in test [5] and in test [10] was “inactive” in each case. The Potency entry in [11], in [12], in [13], in test [14], in [15] and in test [16] was “inactive” each time.

For the compound `O=C1CCc2ccc(OCCCCN3CCN(c4cccc(Cl)c4Cl)CC3)cc2N1`, the Potency in test [1] is 21.1 µM (active). Further, the Potency result in test [2], in test [3], in [4], in test [18], in [6] and in [7] was “inactive” throughout. Further, the Potency result in test [13] and in test [20] was “inactive” in each case.

As for `C=CC(=O)OCCC#N`, the Potency result in [1], in [2], in test [3], in test [4], in test [5] and in [6] was “inactive” in each case. The Potency entry in [7], in test [8], in test [9], in [10], in [11] and in test [12] was “inactive” throughout. In addition, the Potency entry in test [13], in [19], in test [20], in [14], in [17] and in [15] was “inactive” throughout. The Potency result in test [16] is “inactive”.

Regarding `C/C=C1\[C@H]2C=C(C)C[C@]1(N)c1ccc(=O)[nH]c1C2`, the Potency entry in test [1], in test [2], in test [3], in test [4], in test [5] and in test [6] was “inactive” each time. The Potency result in [7], in test [8], in test [9], in test [19], in [20] and in [17] was “inactive” throughout. For the same compound, the Potency result in test [15] and in test [16] was “inactive” throughout.

Values taken from PubChem BioAssay (Tox21).
